We go through five molecules from PubChem BioAssay.

The nature of assay [1]: inhibitors of TNFa-induced NFkB p65 translocation, primary screen, imaging, HUVEC, MLSMR starter and 10KST1 sets (AID 438;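 active = inhibition above 20% together with a positive visual image hit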;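 also: compound added about 3h40 before a 20 min TNFalpha stimulation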;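 as to inhibition: signal is the nuclear over cytoplasmic p65 intensity ratio per well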). Particulars: HUVEC TNFa-induced p65 nuclear translocation; cell count: measured here: nuclei count (cytotoxicity indicator), at 2.08 µM; inhibition: at 2 µM, stronger effect = higher value, 0% TNFa-plus-vehicle, 100% no-TNFa wells.
Assay [2] in a line: inhibitors of mutant huntingtin aggregation, primary screen, imaging, exon1htt(103Q)mCFP cells, high-content imaging (AID 483;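 active = visual image review flags a hit and inhibition of aggregation exceeds 20%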;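 also: compound exposure lasted 3 days before fixation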;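 as to nuclei count: percent of the per-plate median nuclei count of sample wells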). Particulars: exon1htt(103Q)mCFP cell line, aggregate imaging, at 2 µM; inhibition of aggregation: stronger effect = higher value; nuclei count: measured here: cell count, toxicity.
Assay [3] can be described thus: inhibitors of E-selectin induction by TNFa, primary screen, imaging, HUVEC, immunofluorescence, MLSMR starter and 10KST1 sets (AID 487;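 active = visually confirmed hit in the image check and inhibition above 20%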;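 as to inhibition: signal is fraction of cell area covered by stained E-selectin grains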;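 as to nuclei count: 100% = median nuclei count of all wells on the same plate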). Particulars: HUVEC TNFalpha-induced E-selectin immunofluorescence imaging, at 2 µM; inhibition: stronger effect = higher value; nuclei count: measured here: cell number, toxicity.
Assay [4] is described as follows: DUSP6 inhibitors restoring Erk phosphorylation by chemical complementation, primary imaging in DUSP6-transfected HeLa (AID 609;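 active = compounds giving at least 50% inhibition in the cell-based MKP-3 phosphatase rescue imaging test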;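 as to inhibition: phospho-Erk level distribution per well compared with pooled transfected vehicle control wells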). Particulars: HeLa MKP-3 transfected, phospho-Erk imaging KS statistic, at 10 µM, cells stimulated with TPA for 15 min.
Assay [5] concerns the target Dual specificity protein phosphatase 6 (Homo sapiens) (UniProt Q16828). The assay is described as above. Particulars: HeLa MKP-3 transfected, phospho-Erk imaging KS statistic; at 10 µM; stronger effect = higher value; cells stimulated with TPA for 15 min.
Assay [6] deals with Voltage-gated potassium channel subunit beta-2 (Rattus norvegicus) (UniProt P62483). The experiment in a line: KvBeta enzyme negative modulators, primary screen, biochemical, NADPH fluorescence (AID 622;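 active = fluorescence slope higher than the sample average by over 3 SD, cut at about -0.22 in these data, passing the limit was not always enough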;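 also: slope of raw intensity against log time taken from 70 to 1610 s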). The settings on record: recombinant KvBeta, 4-cyanobenzaldehyde reduction, at 10 µM, stronger effect = higher value.
Assay [7] has the same target. In words: KvBeta positive modulators, primary screen, biochemical, NADPH fluorescence (AID 623;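 active = NADPH fluorescence slope more negative than the mean of all samples by about 3 SD, 99.7% confidence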;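 also: fluorescence intensity change per second fitted from 20 to 320 s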). The settings on record: Recombinant KvBeta, NADPH fluorescence decrease slope, 10 min; at 10 µM; stronger effect = lower value.
The target in assay [8] is Alpha-2C adrenergic receptor (Homo sapiens) (UniProt P18825). The experiment in a line: modulators of alpha2C/GIRK thallium flux, primary screen, cell-based, HEK293 alpha2C/GIRK1/2 (AID 624;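 active = fluorescence slope after compound addition differing from the mean of all screened samples at 99.7% confidence, in either direction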;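 also: slope of fluorescence ratio to pre-addition baseline per second over 15 to 24 s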). Particulars: thallium flux BTC fluorescence, at 10 µM, actives lie on both sides.
In assay [9] the target is Muscarinic acetylcholine receptor M4 (Homo sapiens) (UniProt P08173). In words: compounds altering M4/GIRK thallium flux, either direction, primary screen, M4 allosteric agonist project, cell-based, HEK293 M4/GIRK, BTC-AM (AID 625).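 Also: thallium influx through GIRK channels coupled to M4 in HEK293 cells with BTC-AM dye.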 Particulars: at 10 µM, actives lie on both sides.
Assay [10] is described as follows: inhibitors of larval lipid processing in zebrafish, primary screen, whole organism, PED6 fluorescence, gall bladder and intestine (AID 686;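 active = a full or partial loss of lipid-probe fluorescence in the fish gall bladder, intestine or both, judged by eye; inactive = no fluorescence loss, or compound toxic to the fish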;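 also: larvae 5 to 7 days old with five fish per well; signal comes from phospholipase A2 cleavage of quenched PED6 carried via bile; overnight exposure to compound and PED6 before scoring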). The settings on record: Zebrafish larvae PED6 lipid processing, fluorescence scoring; screened at 20 µM (by protocol).
Assay [11] can be described thus: inhibitors of Chlamydomonas gravitaxis, primary screen, whole organism, Chlamydomonas reinhardtii, WT vs cilia-less mutant, absorbance, 96-well (AID 463189;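 active = inhibition at or above 50% relative to wild type and mutant plate controls; inactive = inhibition below 50%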;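 also: 0% = wild type cc124 cells in DMSO and 100% = ciliumless bld1 mutant cells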). The settings on record: OD600 absorbance, 2 days, at 10 µM, stronger effect = higher value.
Assay [12] is described as follows: inhibitors of Sendai virus-induced IRF3 signaling, primary screen, TLR/RLR signaling modifier project, cell-based, Sendai virus stimulus, luciferase, 10K MLSCN set (AID 602276;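 active = inhibition at or above 50% at 10 µM; inactive = inhibition below 50%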;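 also: firefly luciferase from ISG56 promoter only with Renilla not read in this screen; 0% = Sendai virus plus DMSO and 100% = medium plus DMSO without virus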). Particulars: HEK293 RL24 IRF3 luciferase reporter, at 10 µM, stronger effect = higher value. On the technique in general: In a reporter assay the amount or activity of a reporter protein is the signal.

A short description of assay [13]: inhibitors of poly I:C-induced TLR3 signaling, primary screen, cell-based, poly I:C stimulus, luciferase, 10K MLSCN set (AID 602277;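 active = inhibition of the reporter signal at or above 50%; inactive = inhibition below 50%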). The settings on record: HEK293-TLR3 RL24 IRF3 luciferase reporter, at 10 µM, stronger effect = higher value.
Where [14] appears, read: measured here: cell density z-score.
Where [15] appears, read: measured here: nuclear c-Myc green intensity z-score.
Where [16] appears, read: measured here: nuclear pErk red intensity z-score, stronger effect = higher value.

The source made the active and inactive calls.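 The calls were made as follows, unless noted: active = fluorescence slope after compound addition differing from the mean of all tested samples at 99.7% confidence, mostly higher but some lower; inactive = the rest.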

Voltage-gated potassium channel subunit beta-2 (Rattus norvegicus), sequence (P62483 whole entry, looked up): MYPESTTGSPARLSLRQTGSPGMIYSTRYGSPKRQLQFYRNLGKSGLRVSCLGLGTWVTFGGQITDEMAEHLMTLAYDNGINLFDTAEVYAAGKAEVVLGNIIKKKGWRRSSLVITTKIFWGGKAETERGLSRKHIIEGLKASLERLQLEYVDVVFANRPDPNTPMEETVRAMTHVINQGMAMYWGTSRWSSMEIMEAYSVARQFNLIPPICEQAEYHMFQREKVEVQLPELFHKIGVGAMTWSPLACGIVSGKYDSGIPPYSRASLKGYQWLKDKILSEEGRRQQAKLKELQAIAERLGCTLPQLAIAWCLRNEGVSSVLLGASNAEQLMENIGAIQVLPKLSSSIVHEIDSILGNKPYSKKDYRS
Alpha-2C adrenergic receptor (Homo sapiens), sequence (P18825 whole entry, looked up): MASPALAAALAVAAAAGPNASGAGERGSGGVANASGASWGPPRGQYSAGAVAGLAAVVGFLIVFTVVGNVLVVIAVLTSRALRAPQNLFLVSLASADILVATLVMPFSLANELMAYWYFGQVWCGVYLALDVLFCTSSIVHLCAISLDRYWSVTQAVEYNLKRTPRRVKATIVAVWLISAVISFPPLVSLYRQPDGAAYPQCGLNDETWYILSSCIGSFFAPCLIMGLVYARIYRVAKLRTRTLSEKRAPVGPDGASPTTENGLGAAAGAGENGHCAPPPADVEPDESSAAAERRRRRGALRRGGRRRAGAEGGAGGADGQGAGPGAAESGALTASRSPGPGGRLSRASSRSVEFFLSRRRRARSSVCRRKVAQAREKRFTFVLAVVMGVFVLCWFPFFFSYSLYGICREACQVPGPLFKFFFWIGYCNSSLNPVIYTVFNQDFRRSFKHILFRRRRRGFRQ
Muscarinic acetylcholine receptor M4 (Homo sapiens), sequence (P08173 whole entry, looked up): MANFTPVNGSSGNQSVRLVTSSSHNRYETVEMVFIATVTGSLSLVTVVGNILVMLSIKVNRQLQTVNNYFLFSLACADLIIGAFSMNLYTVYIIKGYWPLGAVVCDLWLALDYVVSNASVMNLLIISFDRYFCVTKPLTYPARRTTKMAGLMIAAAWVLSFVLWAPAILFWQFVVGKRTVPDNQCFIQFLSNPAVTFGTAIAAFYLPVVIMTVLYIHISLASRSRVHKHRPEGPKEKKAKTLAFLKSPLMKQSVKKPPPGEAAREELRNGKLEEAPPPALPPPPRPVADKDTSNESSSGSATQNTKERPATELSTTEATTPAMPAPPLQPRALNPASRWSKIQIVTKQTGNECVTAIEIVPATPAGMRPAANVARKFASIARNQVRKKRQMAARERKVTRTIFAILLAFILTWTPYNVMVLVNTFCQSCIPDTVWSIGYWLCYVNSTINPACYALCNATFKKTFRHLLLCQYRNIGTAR
Dual specificity protein phosphatase 6 (Homo sapiens), sequence (Q16828 whole entry, looked up): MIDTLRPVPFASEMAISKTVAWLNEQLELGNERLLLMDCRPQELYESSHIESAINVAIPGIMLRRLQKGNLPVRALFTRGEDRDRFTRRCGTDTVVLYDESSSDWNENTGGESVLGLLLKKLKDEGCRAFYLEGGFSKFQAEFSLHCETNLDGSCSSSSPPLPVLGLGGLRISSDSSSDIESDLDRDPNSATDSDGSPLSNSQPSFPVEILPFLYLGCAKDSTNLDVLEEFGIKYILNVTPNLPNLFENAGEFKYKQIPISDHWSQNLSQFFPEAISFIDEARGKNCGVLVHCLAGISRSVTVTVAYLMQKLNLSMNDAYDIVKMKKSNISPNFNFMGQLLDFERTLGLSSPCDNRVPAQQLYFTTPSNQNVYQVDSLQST

A word on the inhibition: it is the drop in the measured response relative to a control, in per cent. With `CCOC(=O)Cc1nnc(Nc2cccc(O)c2)c2ccccc12`, the cell count in [1] is 621. Further, the inhibition was -1.7% (inactive) in assay [1]; -46.3% (inactive) in assay [3]; -15.1% (inactive) in [5]; -9.07% (inactive) in assay [11]; 0.504% (inactive) in assay [12]; -8.25% (inactive) in assay [13]. Further, in [2], the inhibition of aggregation is -13.1% (inactive). Moreover, the nuclei count in assay [2] stood at 99.2%; in [3], 131%. Also, the values for the z-score in assay [4] (setting [14]), in assay [4] (setting [15]) and in assay [4] (setting [16]) were -1.97, 0.184 and 0.582, respectively. Besides, the figures for the fluorescence slope in assay [6] and in [9] were -0.457 (inactive) and 0.0057 (inactive), respectively. Also, the NADPH fluorescence slope in assay [7] was -9.4e-05 (inactive). The slope in [8] was 0.00496 (inactive). The molecule was called inactive in assay [10].
For `COC(=O)/C=c1/s/c(=C(/C#N)C(=O)N2CCOCC2)n(-c2ccccc2)c1=O`, in assay [1], the cell count was 611. The inhibition was 1.5% (inactive) in [1]; 7.3% (inactive) in [3]; 1.63% (inactive) in assay [5]; 21% (inactive) in assay [11]; 15.2% (inactive) in [12]; 17.7% (inactive) in [13]. Further, the inhibition of aggregation in assay [2] is -12.2% (inactive). In addition, the figures for the nuclei count in assay [2] and in assay [3] were 98.4% and 119%, respectively. The z-score in assay [4] (setting [14]) was 0.31; in assay [4] (setting [15]), -0.164; in [4] (setting [16]), -0.787. The fluorescence slope in assay [6] was -0.479 (inactive); in assay [9], 0.00508 (inactive). For the same molecule, the NADPH fluorescence slope in assay [7] was -5e-05 (inactive). For the same molecule, the slope in [8] was 0.0052 (inactive). Moreover, the call in [10] was inactive.
With `O=C(CCN1C(=O)c2ccccc2C1=O)OCN1C(=O)c2ccccc2C1=O`, the cell count in [1] turned out to be 490. Also, the inhibition in assay [1] is 2.7% (inactive); in assay [3], -112% (inactive); in assay [5], 29.7% (inactive); in assay [11], 1.44% (inactive); in [12] it was -10.1% (inactive); in assay [13], -11.6% (inactive). In addition, the inhibition of aggregation in assay [2] was 10% (inactive). In addition, the results for the nuclei count in assay [2] and in [3] were 95.1% and 151%, respectively. Moreover, the z-score in assay [4] (setting [14]) is 0.766; in assay [4] (setting [15]), -1.53; in assay [4] (setting [16]), -0.92. Further, the fluorescence slope in assay [6] was -0.336 (inactive); in assay [9], 0.00607 (inactive). Besides, the NADPH fluorescence slope in [7] was 4.5e-07 (inactive). Also, the slope in [8] was 0.00721 (inactive). In addition, the outcome in assay [10] was inactive.
Take `CN(C)C(CN1C(=O)C2CC=CCC2C1=O)c1cn(C)c2ccccc12` (stereo not given): in [1], the cell count was 665. The inhibition in assay [1] is 2.5% (inactive); in [3], -48.8% (inactive); in assay [5], -3.95% (inactive); in assay [11] it was -7.45% (inactive); in [12], 24.3% (inactive); in assay [13] it was 46.8% (inactive). Besides, the inhibition of aggregation in assay [2] is 12.2% (inactive). In addition, the results for the nuclei count in [2] and in assay [3] were 99.9% and 124%, respectively. Also, the z-score in [4] (setting [14]) is -1.61; in [4] (setting [15]), 2.35; in assay [4] (setting [16]) it was 0.886. The fluorescence slope in [6] is -0.474 (inactive); in assay [9], 0.00462 (inactive). Further, in assay [7], the NADPH fluorescence slope was -2.6e-05 (inactive). Besides, the slope in assay [8] is 0.00544 (inactive). In addition, in [10], the molecule was classed as inactive.
Regarding `COCCNc1oc(-c2ccc(C)cc2)nc1C#N`, in [1], the cell count came out at 405. Further, the inhibition in [1] is 1.6% (inactive); in assay [3], -23.4% (inactive); in assay [5] it was 18.2% (inactive); in assay [11] it was 4.66% (inactive); in [12], -24.8% (inactive); in [13], -85.8% (inactive). For the same molecule, the inhibition of aggregation in assay [2] is 12.5% (inactive). The nuclei count in assay [2] was determined as 88.9%; in [3], 129%. Moreover, the z-score in assay [4] (setting [14]) was -0.898; in [4] (setting [15]), 0.297; in assay [4] (setting [16]) it was 1.87. The values for the fluorescence slope in [6] and in [9] were -0.461 (inactive) and 0.00552 (inactive), respectively. Moreover, the NADPH fluorescence slope in [7] is -5.9e-05 (inactive). Further, in [8], the slope was 0.00692 (inactive). Also, the outcome in [10] was inactive.
